D1 antagonist = blocks dopamine activation of the human D1 receptor; HEK293 TREx D1 cells, calcium flux, dopamine EC80; stronger effect = lower value; hit rate 3.2% among 360,000; activity change, negative = inhibition, % at 10 µM; in the data active = activity change below about -30%
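Kinetic fluorescence of a calcium dye serves as the read-out. D1-expressing Hek293 Trex cells, induced overnight at 30 C, are exposed to compound for 180 s before an EC80 dopamine addition, then read 180 s further.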
TRHR agonist = TRH receptor (human) agonism; P34981; TRHR cells, calcium flux fluo-8, FDSS agonist mode; activation, % at 2 µM; hit rate 0.18% among 360,000
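In this calcium-flux screen, cells bearing human TRHR are dye-loaded with fluo-8, baselined for 10 cycles, then exposed to library compounds; positive kinetic calcium responses during the agonist phase mark hits, with TRH as control.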
D1 potentiator = human D1 dopamine receptor positive modulation | HEK293 TREx D1 cells, calcium flux, dopamine EC20 potentiation | potentiation, % at 10 µM | hit rate 0.036% among 360,000; in the data active = potentiation above about 30%
TRHR PAM = TRH receptor (human) allosteric enhancement. P34981. TRHR cells, fluo-8 calcium fluorescence, EC20 TRH enhancement. enhancement, % at 2 µM. hit rate 0.66% among 360,000. AID 493056; in the data active = enhancement above about 30%
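TRHR-expressing cells loaded with fluo-8 calcium dye were read kinetically (ex 480/em 530) during compound addition, then stimulated with an EC20 of TRH (10 nM final). Enhancement of the Gq-mediated intracellular calcium response was scored.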
D1 agonist = activates the human D1 dopamine receptor. hit rate 1% among 360,000. activation, % at 2 µM. P21728. AID 504660. HEK293 T-REx D1 cells, calcium flux, agonist mode
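Agonism was scored from calcium flux recorded over 180 s (1 read/s) after pintool compound addition, following a 10-cycle baseline. Cells were inducible force-coupled HEK293 TREx D1, plated overnight at 30 C and loaded with no-wash calcium dye.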
USP1 inh = inhibitors of human USP1/UAF1 deubiquitinase; recombinant USP1/UAF1, Ub-Rhodamine cleavage fluorescence; AID 743255; O94782; hit rate 0.23% among 390,000; Potency, µM (doses to about 57.1 µM), usual class: inhibitors; active = well fitted inhibition curve with a large enough effect; inconclusive = small, poorly fitted or top-dose-only effect; inactive = no such curve, though single readings can be large or run the other way; also: nearly all actives have a fitted effect of over 60% in size
Target sequence (O94782 whole entry, looked up): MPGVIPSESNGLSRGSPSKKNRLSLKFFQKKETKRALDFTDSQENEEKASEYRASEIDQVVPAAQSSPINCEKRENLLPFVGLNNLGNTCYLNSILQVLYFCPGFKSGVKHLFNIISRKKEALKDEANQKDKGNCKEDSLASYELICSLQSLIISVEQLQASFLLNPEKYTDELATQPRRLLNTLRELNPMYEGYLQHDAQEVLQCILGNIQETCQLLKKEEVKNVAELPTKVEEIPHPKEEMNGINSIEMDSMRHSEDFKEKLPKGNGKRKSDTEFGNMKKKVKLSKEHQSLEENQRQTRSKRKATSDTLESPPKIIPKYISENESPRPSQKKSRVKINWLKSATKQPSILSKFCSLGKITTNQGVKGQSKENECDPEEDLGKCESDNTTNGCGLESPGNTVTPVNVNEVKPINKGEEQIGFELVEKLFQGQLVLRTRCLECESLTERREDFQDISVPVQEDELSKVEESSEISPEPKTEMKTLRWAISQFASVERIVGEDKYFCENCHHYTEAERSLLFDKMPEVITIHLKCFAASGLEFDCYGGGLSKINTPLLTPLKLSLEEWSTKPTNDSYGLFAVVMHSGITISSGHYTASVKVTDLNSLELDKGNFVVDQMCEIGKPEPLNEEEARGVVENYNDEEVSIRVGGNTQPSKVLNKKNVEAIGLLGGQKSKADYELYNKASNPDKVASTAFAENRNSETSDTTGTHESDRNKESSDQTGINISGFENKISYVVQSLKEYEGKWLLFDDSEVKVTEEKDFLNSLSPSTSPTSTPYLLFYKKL
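USP1/UAF1 complex (1 nM) preincubated 15 min at room temperature with compound, then Ub-Rho substrate (150 nM final) added. Kinetic fluorescence at 480/540 nm over 6 reads at 60 s intervals; 50 mM HEPES pH 7.8, 0.5 mM EDTA, 0.1 mg/ml BSA, 1 mM TCEP, 0.01% Tween-20.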
Hits are given with their value; ! = not confirmed by another sample. The list is not random: actives were taken first. Their share in the collection is about 4.4%. Rule as the data show it, unless noted: active = activation above about 30%; inactive = the rest.

COc1ccc(C2(CNC(=O)C(=O)Nc3ccc(C)c(Cl)c3)CCCC2)cc1OC was read as D1 antagonist inactive, TRHR agonist inactive, D1 potentiator inactive, TRHR PAM inactive, D1 agonist inactive and USP1 inh inactive.
For CC(C(=O)Nc1ccccc1)N1C(=O)c2ccccc2C1=O (configuration not stated) the results were D1 antagonist inactive, TRHR agonist inactive, D1 potentiator inactive, TRHR PAM 32, D1 agonist inactive and USP1 inh inactive.
For CC(C)Cn1cnc2c1c(=O)[nH]c(=O)n2Cc1ccccc1 the results were D1 antagonist -47, TRHR agonist inactive, D1 potentiator inactive, TRHR PAM inactive, D1 agonist inactive and USP1 inh inactive.
CCCC(=O)Nc1ccccc1N1CCN(C(=O)C(C)C)CC1 was read as D1 antagonist inactive, TRHR agonist inactive, D1 potentiator inactive, TRHR PAM 32, D1 agonist inactive and USP1 inh inactive.
For COc1ccc(NC(=O)CSc2nc3ccccc3nc2N2CCCC2)cc1Cl the results were D1 antagonist inactive, TRHR agonist inactive, D1 potentiator inactive, TRHR PAM inactive, D1 agonist inactive and USP1 inh inactive.
For CCOC(=O)Cc1ccc(NC(=O)N2CCc3c(sc4c3CCCC4)C2c2ccc(F)cc2)cc1 (configuration not stated) the results were D1 antagonist inactive, TRHR agonist inactive, D1 potentiator inactive, TRHR PAM inactive, D1 agonist inactive and USP1 inh inactive.
For Cc1ccc(C(OCC(O)CN2CCCCC2)c2ccccc2)cc1 (configuration not stated) the results were D1 antagonist inactive, TRHR agonist inactive, D1 potentiator inactive, TRHR PAM inactive, D1 agonist inactive and USP1 inh inactive.
COc1ccc(NC(=O)CCS(=O)(=O)c2cccc3nonc23)c(OC)c1 was read as D1 antagonist -45, TRHR agonist inactive, D1 potentiator inactive, TRHR PAM inactive, D1 agonist inactive and USP1 inh inconclusive.
`CCOc1ccccc1CNC(=O)CCCN1C(=O)COc2ccc(C)cc21` gave D1 antagonist inactive, TRHR agonist inactive, D1 potentiator inactive, TRHR PAM inactive, D1 agonist inactive and USP1 inh inactive.
For COc1ccc(-c2nc(C)c(CCNC(=O)c3cc(OC)c(OC)c(OC)c3)s2)cc1OC the results were D1 antagonist inactive, TRHR agonist inactive, D1 potentiator inactive, TRHR PAM inactive, D1 agonist inactive and USP1 inh inactive.
For O=C(NCc1cccs1)c1cc(S(=O)(=O)N2CCOCC2)ccc1N1CCCC1 the results were D1 antagonist inactive, TRHR agonist inactive, D1 potentiator inactive, TRHR PAM inactive, D1 agonist inactive and USP1 inh inactive.
`COc1ccccc1CNC(=O)CCCc1nnc2n(CC(C)C)c(=O)c3sccc3n12` gave D1 antagonist inactive, TRHR agonist inactive, D1 potentiator inactive, TRHR PAM inactive, D1 agonist inactive and USP1 inh inactive.
Screening O=C(c1ccc([N+](=O)[O-])cc1)N(Cc1ccc(Cl)cc1Cl)N1C(=O)CCCC1=O returned D1 antagonist inactive, TRHR agonist inactive, D1 potentiator inactive, TRHR PAM inactive, D1 agonist inactive and USP1 inh inactive.
COc1ccc(NC(=O)Nc2cc(C)ccc2OC)cc1 was read as D1 antagonist -32, TRHR agonist inactive, D1 potentiator inactive, TRHR PAM inactive, D1 agonist inactive and USP1 inh inactive.
For COc1ccc(CNc2oc(COc3ccc(Cl)cc3)nc2C#N)cc1 the results were D1 antagonist -30.0, TRHR agonist inactive, D1 potentiator inactive, TRHR PAM inactive, D1 agonist inactive and USP1 inh inactive.
N/C(Cc1nc(-c2ccc(F)cc2)cs1)=N\O was read as D1 antagonist inactive, TRHR agonist inactive, D1 potentiator inactive, TRHR PAM inactive, D1 agonist inactive and USP1 inh inactive.
`CCCCCOc1ccc(NC(=O)Cc2csc(C)n2)cc1` gave D1 antagonist inactive, TRHR agonist inactive, D1 potentiator inactive, TRHR PAM inactive, D1 agonist inactive and USP1 inh inactive.
CCCN1CCc2nc(N3CCN(c4ncccn4)CC3)ncc2C1 was read as D1 antagonist inactive, TRHR agonist inactive, D1 potentiator inactive, TRHR PAM inactive, D1 agonist inactive and USP1 inh inactive.
`COc1ccc(S(=O)(=O)N2CCC(Oc3cccc(C(F)(F)F)c3)CC2)cc1OC` gave D1 antagonist -36, TRHR agonist inactive, D1 potentiator inactive, TRHR PAM inactive, D1 agonist inactive and USP1 inh inactive.
For COc1ccc(-n2c(=O)c3c4c(sc3n(Cc3ccc(F)cc3)c2=O)CN(C(C)=O)CC4)c(OC)c1 the results were D1 antagonist inactive, TRHR agonist inactive, D1 potentiator inactive, TRHR PAM inactive, D1 agonist inactive and USP1 inh inactive.
For Cc1cc(-c2ccc(S(=O)(=O)Nc3ccc(Cl)cc3C)cc2)on1 the results were D1 antagonist inactive, TRHR agonist inactive, D1 potentiator inactive, TRHR PAM inactive, D1 agonist inactive and USP1 inh inactive.
C#CCNC(=O)C1=C[C@H](C2CCCCC2)C[C@H](OCc2ccc(CO)cc2)O1 was read as D1 antagonist -35, TRHR agonist inactive, D1 potentiator inactive, TRHR PAM inactive, D1 agonist inactive and USP1 inh inactive.
Screening CC(C)CN(CC(C)C)S(=O)(=O)N1CCC(C(=O)NC2CCCCCCC2)CC1 returned D1 antagonist -36, TRHR agonist inactive, D1 potentiator inactive, TRHR PAM inactive, D1 agonist inactive and USP1 inh inconclusive.
For CCCCN(C)C(=O)C1CCC(CNS(=O)(=O)c2ccc3c(c2)CC(C)N3C(C)=O)CC1 (configuration not stated) the results were D1 antagonist -36!, TRHR agonist inactive, D1 potentiator inactive, TRHR PAM inactive, D1 agonist inactive and USP1 inh inactive.
Screening O=C(COC(=O)c1ccc(O)cc1)Nc1ccc(S(=O)(=O)N2CCCC2)cc1 returned USP1 inh inactive.
For CN(Cc1ccccc1)S(=O)(=O)c1ccc2[nH]c(=O)oc2c1 the results were D1 antagonist -37.8, TRHR agonist inactive, D1 potentiator inactive, TRHR PAM inactive, D1 agonist inactive and USP1 inh inconclusive.
Screening O=C(NC(NNc1ccc([N+](=O)[O-])cc1)(C(F)(F)F)C(F)(F)F)c1ccc(Cl)cc1 returned D1 antagonist -54, TRHR agonist inactive, D1 potentiator inactive, TRHR PAM inactive, D1 agonist 31 and USP1 inh inactive.
CCOC(=O)CCc1c(C)nc2ncnn2c1C was read as D1 antagonist inactive, TRHR agonist inactive, D1 potentiator inactive, TRHR PAM inactive, D1 agonist inactive and USP1 inh inactive.
Screening Cc1cc(N2CCOCC2)ccc1/C=C\[N+](=O)[O-] returned D1 antagonist inactive, TRHR agonist inactive, D1 potentiator inactive, TRHR PAM inactive, D1 agonist 47 and USP1 inh inactive.

Compound activity as filed in PubChem BioAssay.
